Inconclusive results are not listed. Calls of active or inactive are those of the source. The calls were made as follows: active = hit-call score of the fitted dose curve at least 0.9, where 1 is the maximum; inconclusive = response in the unintended direction; inactive = score below 0.9.

Read-out in the assay: ABC Transporter (ABCB1), ABCB1 (gene 5243)
The assay is described as follows: CLD_ABCB1_6hr: CellzDirect (CLD) Gene Expression Assay for ABC Transporter (ABCB1) at 6 hours (AID 2283659).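 Also: hits raise ABCB1 transcript above the DMSO vehicle baseline.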 The method, then:
CLD_6hr is a cell-based, multiplexed-readout assay that uses hepatocyte, a human liver primary cell, with measurements taken at 6 hours after chemical dosing in a 96-well plate.CLD_ABCB1_6hr is one of 16 assay component(s) measured or calculated from the CLD_6hr assay. It is designed to make measurements of mRNA induction, a form of inducible reporter, as detected with chemiluminescence signals by Quantitative Nuclease Protection Assay (qNPA) technology.Data from the assay component CLD_ABCB1_6hr was analyzed at the endpoint, CLD_ABCB1_6hr, in the positive analysis fitting direction relative to DMSO as the negative control and baseline of activity. Using a type of inducible reporter, gain-of-signal activity can be used to understand changes in the reporter gene as they relate to the gene ABCB1. Furthermore, this assay endpoint can be referred to as a primary readout. To generalize the intended target to other relatable targets, this assay endpoint is annotated to the transporter intended target family, where subfamily is ABC transporter.
Human hepatocyte cultures were treated daily for two consecutive days with fresh dosing solutions containing appropriate concentrations of the 320 ToxCast chemicals (chemical identities were blinded to CellzDirect and other ToxCast collaborators), vehicle control (0.2% DMSO), and positive control inducers as summarized in Table 1. Due to the large number of treatment groups and chemicals examined, the ToxCast chemicals were divided into two groups (spanning two independent cultures of hepatocytes from separate donor preparations (Hu778: ToxCast plates 1 and 2; Hu776: ToxCast plates 3 and 4). Each preparation of human hepatocyte cultures was treated with respective vehicle control, medium only control, set of six positive controls/reference chemicals for the five hepatic receptor pathways, and a subset of eight of the ToxCast chemicals (indoxacarb, pyrithiobac-sodium, norflurazon, cyhalofop-butyl, methomyl, thiram, acetochlor, and propiconazole). These replicate data, coupled with internal replicates designed within the blinded ToxCast chemical library, provided additional data to evaluate interindividual differences between hepatocyte preparations and their potential impact on chemical profiles.Cell morphology and integrity were evaluated using phase-contrast microscopy as an indicator of hepatocyte cell health (Tyson & Green, 1987). Cultures for each treatment group (i.e., media, vehicle [0.2% DMSO], positive control inducers [multiple concentrations], and the ToxCast chemicals [multiple concentrations]) were observed and cell morphology was assessed relative to vehicle control cultures at each harvest time point (0, 6, 24, or 48 h). […] Images were evaluated at the conclusion of the study to assess changes in cell integrity and account for the effects of chemical exposure on uncharacteristic changes in concentration-dependent gene expression profiles. The results from these determinations of apparent cytotoxicity were annotated (yes/no) alongside the corresponding qNPA data for reference.At the conclusion of each treatment period, hepatocyte cultures (96-well) were washed with 1 volume of HBSS, lysed by addition of 25 ul ArrayPlate lysis buffer (HTG, Tucson, AZ), and 70 ul/well of Denaturation Oil, denatured by incubation at 95C for 10 min, and frozen at approximately -70C until analysis by nuclease protection assay (qNPA) (Roberts et al., 2007). For qNPA analysis, cell lysates were thawed at 50C for approximately 30 min, qNPA probes were added, and samples were incubated at 95C for 10 min to begin the detection process by denaturing the target RNA, dissociating the duplexes and secondary structure hybridization. At the conclusion of the hybridization period, S1 nuclease reagent was added to each sample to digest all nonprotected nucleotides at 50C for 60-90 min. […]
Consider `CCc1cnc(C2=NC(C)(C(C)C)C(=O)N2)c(C(=O)O)c1` (stereo not given), for which the compound was called inactive.
The entry for `C#CCC1=C(C)C(OC(=O)C2C(C=C(C)C)C2(C)C)CC1=O` (stereo not given) is “inactive”.
Regarding `CC1(C(=O)Nc2ccc(O)c(Cl)c2Cl)CCCCC1`, the call was inactive.
For `C#CC(C)(C)NC(=O)c1cc(Cl)cc(Cl)c1`, the compound was called inactive.
As to `C[Si](Cn1cncn1)(c1ccc(F)cc1)c1ccc(F)cc1`, the result was inactive.
Take `CCCOCC(=Nc1ccc(Cl)cc1C(F)(F)F)n1ccnc1`: the call was inactive.
For the compound `CCOP(=O)(SC(C)CC)N1CCSC1=O` (stereo not given), the result was inactive.
With `CC(Oc1cccc(Cl)c1)C(=O)O` (stereo not given), the outcome was inactive.
Turning to `COP(=O)(NC(C)=O)SC` (stereo not given), the compound was classed as inactive.
In the case of `CSc1nnc(C(C)(C)C)c(=O)n1N`, the outcome was inactive.
`CCNc1nc(Cl)nc(NC(C)(C)C#N)n1`: the compound was called inactive.
With `CCOC(=O)CC(SP(=O)(OC)OC)C(=O)OCC` (stereo not given), the result was inactive.
Consider `CSC1=N[C@@](C)(c2ccccc2)C(=O)N1Nc1ccccc1`, for which the result was inactive.
As to `CC1=NNC(=O)N(/N=C/c2cccnc2)C1`, the compound was called inactive.
Take `C[N+]1(C)CCCCC1`: the result was inactive.
Take `COc1cc(OC)nc(Sc2cccc(Cl)c2C(=O)O)n1`: the compound was classed as inactive.
`Cc1nn(-c2cc(NS(C)(=O)=O)c(Cl)cc2Cl)c(=O)n1C(F)F`: the compound was classed as inactive.
Then `CN(C)C(=O)Nc1cccc(C(F)(F)F)c1`, with “inactive”; and `COc1cccc(C(=O)NN(C(=O)c2cc(C)cc(C)c2)C(C)(C)C)c1C`, with “inactive”; and `CCOC(=O)COc1cc(-c2nn(C)c(OC(F)F)c2Cl)c(F)cc1Cl`, with “inactive”.
In the case of `CCOP(=S)(Oc1cnc(C(C)(C)C)nc1)OC(C)C` (stereo not given), the compound was classed as inactive.
As to `CCOP(=S)(OCC)Oc1ccc2c(C)c(Cl)c(=O)oc2c1`, the outcome was inactive.
Then `CN1COCN(Cc2cnc(Cl)s2)C1=N[N+](=O)[O-]`, with “inactive”.
Take `CCCCN(CC)c1c([N+](=O)[O-])cc(C(F)(F)F)cc1[N+](=O)[O-]`: the call was inactive.
In the case of `CON=C(C(=O)OC)c1ccccc1CON=C(C)c1cccc(C(F)(F)F)c1`, the outcome was inactive.
Take `CCCCOC(=O)[C@@H](C)Oc1ccc(Oc2ccc(C#N)cc2F)cc1`: the outcome was inactive.
The entry for `N#CSCSC#N` is “inactive”.
Take `CCCCOC(=O)c1ccccc1C(=O)O`: the outcome was inactive.
For the compound `CC(C)=CC1C(C(=O)OCN2C(=O)C3=C(CCCC3)C2=O)C1(C)C` (stereo not given), the outcome was inactive.
For `CCCSP(=O)(OCC)SCCC`, the compound was classed as inactive.
On to `CN(C)[C@@H]1C(=O)C(C(N)=O)=C(O)[C@@]2(O)C(=O)C3=C(O)c4c(O)cccc4[C@@](C)(O)[C@H]3[C@H](O)[C@@H]12`, for which the outcome was inactive.
For the compound `CC(C)[C@H](C(=O)O[C@H](C#N)c1cccc(Oc2ccccc2)c1)c1ccc(Cl)cc1`, the call was inactive.
For `O=C(O)c1cc(Oc2ccc(C(F)(F)F)cc2Cl)ccc1[N+](=O)[O-]`, the result was inactive.
`CCOP(=S)(OCC)Oc1ccc([N+](=O)[O-])cc1`: the call was inactive.
As for `CNC(=O)ON=C(SC)C(=O)N(C)C`, the compound was classed as inactive.
On to `CCOP(=S)(OCC)Oc1cc(C)nc(C(C)C)n1`, for which the call was inactive.
Consider `CC(C1CC1)C(O)(Cn1cncn1)c1ccc(Cl)cc1` (stereo not given), for which the compound was classed as inactive.
With `Cc1ccn2nc(S(=O)(=O)Nc3c(F)cccc3F)nc2n1`, the compound was called inactive.
Take `CCC(=NOC/C=C/Cl)C1=C(O)CC(C2CCOCC2)CC1=O` (stereo not given): the outcome was inactive.
Consider `CCOP(=S)(OCC)OC(Cl)C(Cl)(Cl)Cl` (stereo not given), for which the result was inactive.

These data come from PubChem BioAssay (EPA / NIEHS).
